Assay outcomes as filed in PubChem BioAssay.
NPR1 activator – GC-A (human) enzyme activation; HEK293 GC-A cells, cGMP TR-FRET, EC30 ANP; 0% at EC30 ANP, 100% saturating ANP; activation, % at 10 µM; hit rate 0.14% among 370,000; AID 1671463; in the data active = activation above about 40%
NPR2 activator – GC-B (human) receptor activation; P20594; HEK293-GC-B cells, CNP EC30, cGMP TR-FRET; 0% at EC30 CNP, 100% saturating CNP; activation, % at 10 µM; hit rate 0.11% among 370,000;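 active = activation at 10 µM reaching about 35% in either raw or pattern-adjusted values, limit read from the data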
PLCg1 inh – blocks human PLC-gamma1 enzyme activity; P19174; purified PLC-gamma1, fluorogenic substrate, fluorescence; inhibition, % at 12.2 µM; hit rate 0.84% among 370,000; in the data active = inhibition above about 9.5%
PLC-beta3 inh – blocks human PLC-beta3 enzyme activity. hit rate 0.18% among 370,000. inhibition, % at 12.2 µM. Purified PLC-beta3, fluorogenic substrate, fluorescence. Q01970; in the data active = inhibition above about 11%
Of the large screens only hits and unclear results are named; the others gave an inactive call. A selection: hits, their analogues and other compounds. The true share with any hit is near 1.2%.

Cc1ccc(CSc2nnc(-c3cccs3)n2C)cc1	none
CCCCN1CC[C@H]2C=CC[C@@H](C(=O)Nc3ccc(Cl)c(C(F)(F)F)c3)[C@H]2C1=O	none
CCCN1CCCCC(NC(=O)c2c(F)cccc2F)C1=O (stereo not drawn)	none
C=CCN1C(=O)/C(=C/c2cccs2)S/C1=N\S(=O)(=O)c1ccc(F)cc1	none
CCCCCn1c(CNC(C)=O)nc2ccccc21	none
CCc1nnc(NC(=O)CCC(=O)N2CCN(CCc3ccccc3)CC2)s1	none
CCCCOC(=O)CCn1c(=S)oc2ccccc21	none
CCCCNC(=O)N1CCN(C(=O)c2ccco2)CC1	none
Cc1csc(NC(=O)CSc2nc(C)nc3c2c(=O)n(C)c(=O)n3C)n1	NPR2 activator 37
COc1cc(/C(C)=N\NC(N)=S)cc(OC)c1OC	none
O=C(O)c1ccccc1NS(=O)(=O)c1cccc2cccnc12	PLC-beta3 inh 11
CC(C)(C)C(=O)Nc1ccc(Sc2ccc([N+](=O)[O-])cc2)cc1	none
COc1ccc(/C=C2/C(=O)N(c3ccccc3)N=C2C)cc1OC	PLCg1 inh 19
O=C(Nc1nc2ccccc2s1)C1CC(=O)N(c2ccccc2)C1 (stereo not drawn)	none
O=C(CN1C(=O)CCC1=O)Nc1nc(-c2ccc(Cl)s2)cs1	NPR1 activator 54
CCOC(=O)/C(C#N)=C\c1ccc(OCC(=O)Nc2ccc(C)cc2C)c(OC)c1	NPR1 activator 47
O=C(NC1CCCCC1)C(c1ccc(F)cc1)N(Cc1ccco1)C(=O)c1csnn1 (stereo not drawn)	none
COC(=O)c1sc(-c2ccc(Cl)cc2)cc1NC(=O)/C=C/C(=O)O	NPR1 activator 47
NS(=O)(=O)c1ccc(N/N=C/c2ccccc2C(=O)O)c([N+](=O)[O-])c1	none
COc1ccccc1-c1cc(C(F)(F)F)nc(S(=O)(=O)CCCC(=O)N2CCOCC2)n1	NPR1 activator 70
O=C(c1nc(-c2ccccc2)n(-c2ccccc2)n1)N1CCN(S(=O)(=O)c2ccccc2)CC1	PLCg1 inh 11 (no result: NPR1 activator, NPR2 activator)
O=C(Nc1cccc([N+](=O)[O-])c1)c1ccc2c(c1)C(=O)N(c1ccccn1)C2=O	NPR1 activator 42
OCC1(Cc2ccccc2)CCN(C2CCN(c3ccccc3F)CC2)CC1	none
CN(C)C=NC1=NN(c2cccc(C(F)(F)F)c2)CC1	none
Cn1c(=O)n(Cc2ccccc2)c(=O)c2c1nc1n2CCN1Cc1ccco1	none
COc1ccc(C)cc1S(=O)(=O)N(CC(=O)N1CCCC1)c1ccc(C)cc1	none
Cc1ccc(S(=O)(=O)N2CCOCC2)cc1NC(=O)COC(=O)c1cc(=O)c2ccccc2o1	none
O=C(C[n+]1cc(-c2ccccc2)n2c1CCC2)Nc1nc(-c2ccc(F)cc2)cs1	none
CC1CCCC(NC(=O)c2n[nH]c(=O)c3ccccc23)C1C (stereo not drawn)	none
Cc1ccc(-c2csc3ncnc(N4CCN(c5ccccc5O)CC4)c23)cc1	none
CC(=O)Nc1ccc(Nc2nc(C)c([N+](=O)[O-])c(Nc3ccccc3)n2)cc1	NPR1 activator 56, NPR2 activator 58
COC(=O)[C@]12C[C@H](CC(=O)N3CCOCC3)C(=O)N(Cc3ccc4c(c3)OCO4)C1=C[C@H](COCc1ccccc1)O[C@@H]2C	none
Cc1ccccc1OCC(O)CNC1CCC(NCC(O)COc2ccccc2C)CC1 (stereo not drawn)	PLCg1 inh 16
COc1ccccc1Cn1nnc2c(=O)[nH]c(C3CCN(C(=O)c4ccccc4Cl)CC3)nc21	NPR2 activator 48
COc1cc2c(=O)n(Cc3ccccc3)c(=O)n(CC(=O)NCCc3ccccc3)c2cc1OC	PLCg1 inh 9.5
C[C@H](CO)N1C[C@H](C)[C@@H](CN(C)C(=O)Nc2ccc(C(F)(F)F)cc2)Oc2ccc(NS(=O)(=O)c3ccccc3)cc2C1=O	NPR2 activator 82
O=S(=O)(Nc1nc2ccccc2s1)c1ccc(Cl)s1	none
COc1cc(/C(C)=N/NC(=S)NC(C)C)cc(OC)c1OC	NPR2 activator 39
C[C@@H](NC(=O)c1ncn2c1c(=O)[nH]c1ccc(Br)cc12)c1ccccc1	NPR2 activator 40
CC(=O)Nc1ccc(CNc2ncnc3ccc(-c4c(C)noc4C)cc23)cc1	NPR2 activator 41
O=C(NN1C(=O)NC2(CCCCC2)C1=O)c1ccc(-c2ccccc2Cl)o1	none
COc1ccc(/C=C2/C(=O)N(c3c(F)c(F)c(F)c(F)c3F)N=C2C)cc1	NPR1 activator 46
Cc1cc(C)cc(N(CC(=O)NC2CCCCC2)C(=O)c2csnn2)c1	none
NC(=O)CCCn1c(C(=O)c2cc(Cl)c(N)c(Cl)c2)c2ccc(C(F)(F)F)cc2[n+]1[O-]	NPR2 activator 84
COc1cc(/C=C2\C(=O)N(CCC#N)N=C2C)ccc1OCC(=O)Nc1ccccc1	NPR1 activator 53, NPR2 activator 47
Oc1ccc(C=Nc2ccccc2-c2nc3ccccc3[nH]2)cc1	NPR2 activator 45
COc1ccc(Cc2nnc(NC(=O)c3cccc([N+](=O)[O-])c3)s2)cc1	none
Cc1ccc(Nc2c(-c3ccc(C)o3)nc3cnccn23)cc1	NPR2 activator 40
COCCn1c(-c2ccc(-c3ccccc3Cl)o2)nc2c1c(=O)[nH]c(=O)n2CC(C)C	NPR2 activator 36
CCc1ccc(N2C(=O)CN(Cc3ccc(OC)c(OC)c3)C2=S)cc1	none
CC(=O)N(Cc1ccccc1)c1ccc(C(=O)O)cc1	PLCg1 inh 9.7
Cc1nnc2ccc(-c3cccc(NS(=O)(=O)c4ccccc4[N+](=O)[O-])c3)nn12	none
CC1=C(C(=O)Nc2ccc(CC(=O)NCc3ccc(OC(C)C)cc3)cc2)SCCO1	none
Cc1ccc(N(CC(=O)NCc2ccncc2)S(C)(=O)=O)cc1Cl	none
O=C(NC1CCCCC1)C1CC(O)CN1C(=O)OCc1ccccc1 (stereo not drawn)	none
CCOC(=O)/C(C#N)=C1\C=CN(C)C(C)=N1	none
COc1ccc(-c2csc3nc(-c4ccccc4OC)oc(=O)c23)cc1	NPR1 activator 42
Cc1ccc(C)c2sc(N3CCN(C(=O)c4ccc([N+](=O)[O-])o4)CC3)nc12	none
CC(C)(C)OC(=O)N1CC=C2C(C#N)=C(N)C(C#N)(C#N)[C@H](c3cccnc3)[C@H]2C1	NPR1 activator 48
COc1ccc(C(C(=O)NC2CCCCC2)N(C(=O)c2sc(C)nc2C)c2ccccc2C)cc1 (stereo not drawn)	PLCg1 inh 9.9
CC1Nc2ccccc2C(=O)N1NS(C)(=O)=O (stereo not drawn)	none
COc1cc(C2C(C#N)=C(N)Oc3cc(N(C)C)ccc32)cc2c1OCO2 (stereo not drawn)	none
COc1cccc(-c2cc(C(F)(F)F)n3ncc(C(=O)NCC4CCCO4)c3n2)c1 (stereo not drawn)	NPR2 activator 46
C[C@@H](NC(=O)c1ncn2c1c(=O)[nH]c1cccnc12)c1ccccc1	none
O=C(CSCC(=O)N1CCCCC1)Nc1nc(-c2ccc(Cl)s2)cs1	NPR1 activator 43
